HER2 expr 66K: Her2 kinase expression inhibition. P04626. SKBR-3 HER2 protein level, AlphaScreen, 18-24 h; hits give low values. HER2 level % of control, % at 10 µM. hit rate 0.69% among 65,000. AID 645;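 active = HER2 level under 5% of the carrier-only control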;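 note: 100% = DMSO carrier and 0% = 500 nM PU-H71 HSP90 inhibitor; lower value means stronger loss of Her2 protein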
JNK3 blocker: inhibitors of human JNK3 kinase. P53779. purified JNK3 kinase activity, HTS. inhibition, % at 8 µM. hit rate 0.61% among 60,000; in the data active = inhibition above about 17%;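 note: 0% = DMSO and 100% = reference inhibitor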
M1 antag: antagonists of rat M1 muscarinic receptor. P08482. CHO-M1 cells, Fluo-4 calcium, ACh EC80 antagonist mode; hits give low values. B-score at 10 µM. hit rate 3.4% among 64,000;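 active = calcium fluorescence response, raw or row-and-column corrected B-score, differing from the plate sample mean either way at a set confidence level, mostly lower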
Target sequence (P08482 whole entry, looked up): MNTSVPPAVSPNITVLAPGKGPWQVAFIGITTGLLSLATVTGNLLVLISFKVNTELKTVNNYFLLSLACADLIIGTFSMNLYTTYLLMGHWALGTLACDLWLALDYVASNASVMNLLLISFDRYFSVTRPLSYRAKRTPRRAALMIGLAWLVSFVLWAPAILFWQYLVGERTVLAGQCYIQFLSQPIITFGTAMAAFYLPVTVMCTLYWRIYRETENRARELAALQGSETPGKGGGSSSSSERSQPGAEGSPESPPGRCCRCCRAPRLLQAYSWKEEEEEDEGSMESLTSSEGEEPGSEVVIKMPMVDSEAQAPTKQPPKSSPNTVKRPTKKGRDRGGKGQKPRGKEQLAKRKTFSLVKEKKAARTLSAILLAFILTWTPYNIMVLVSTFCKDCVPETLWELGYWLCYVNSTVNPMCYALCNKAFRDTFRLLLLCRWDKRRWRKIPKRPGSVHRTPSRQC
FXIa inh mix: blocks human factor XIa in pooled compound mixtures; P03951; purified FXIa, fluorogenic substrate; inhibition, % at 5 µM; hit rate 0.19% among 62,000; AID 680;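 note: each value is inhibition by a whole ten-compound pool holding the compound; 0% = enzyme with no mixture and 100% = wells lacking enzyme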
M1 ag: agonists of M1 muscarinic receptor; CHO-M1 cells, Fluo-4 calcium fluorescence, agonist mode; hits give high values; B-score at 10 µM; hit rate 3% among 64,000; AID 626;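 active = fluorescence rise, raw or as B-score row- and column-corrected plate score, outside the 99.7% band of its plate's samples, either direction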
FXIIa inh mix: factor XIIa (human) inhibition, mixture screen | purified FXIIa, fluorogenic substrate, pooled mixtures | inhibition, % at 5 µM | hit rate 0.2% among 62,000 | AID 684;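 note: 0% = enzyme without compound and 100% = no enzyme blank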
M1 antag confirm: confirmation of rat M1 muscarinic receptor antagonists. calcium response (max-min fluorescence) at 10 µM. shares compounds with M1 antag. CHO-M1 cells, Fluo-4 calcium, ACh EC80 antagonism; hits give low values. hit rate 43% among 1,700;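 active = calcium response below the same-plate mean of wells given acetylcholine alone at its 80%-effect dose, minus 3 SD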;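 note: raw fluorescence intensity difference in arbitrary instrument units and not normalized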
mGluR4 antag: selectivity test for M1 antagonists: human mGluR4 receptor. fluorescence response (max-min) at 10 µM. CHO-mGluR4 calcium flux, Fluo-4 fluorescence, glutamate EC80; hits give low values. AID 678. shares compounds with M1 antag. hit rate 0.9% among 1,700;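 active = fluorescence response below the plate's average for near-maximal glutamate wells, less 3 SD of those wells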;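 note: raw unnormalized fluorescence span taken in the window right after glutamate addition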
An asterisk follows results filed as active; . = no result given. A selection: hits, their analogues and other compounds. The true share with any hit is near 6.9%. Cut-off read from the data, not from the text of the source, unless noted: active = inhibition above about 20% (passing the limit was not always enough); inactive = the rest.

SMILES | HER2 expr 66K | JNK3 blocker | M1 antag | FXIa inh mix | M1 ag | FXIIa inh mix | M1 antag confirm | mGluR4 antag
Cc1ccc(N(C(C)C(=O)Nc2ccccc2C(=O)N2CCOCC2)S(C)(=O)=O)cc1C (stereo not given) | 88 | 5 | -0.94 | -4 | 0.87 | -1 | . | .
CC(O)CNC(=O)C1CCN(Cc2ccc(OCc3ccccc3)cc2)CC1 (stereo not given) | 134 | -2 | -4.8* | 3 | -0.39 | -20 | 572 | 232
CC1(C(=O)NC2CCCCCCC2)CCC(=O)N1Cc1cccnc1 (stereo not given) | 121 | 0 | 0.65 | 9 | -0.12 | 5 | . | .
Cn1nc(OCC(N)=O)ccc1=O | 122 | -2 | 0.1 | 7 | 0.0056 | 8 | . | .
COC(=O)C1=C(C)NC(C)=C(C(=O)OC)C1c1ccccc1OCc1c(C)no[n+]1[O-] | 93 | -3 | -0.32 | -7 | -0.3 | -21 | . | .
N=c1sccn1CC(=O)Nc1ccccc1-c1ccccc1 | 110 | . | -1.2 | 9 | 0.81 | 3 | . | .
CCN(CCO)Cc1cc(=O)oc2c(C)c(C)ccc12 | 106 | -5 | 0.49 | 3 | 0.084 | 5 | . | .
CCOCCCNC(=O)NC12CC3CC(CC(C3)C1)C2 | 106 | 5 | -5.1* | 5 | 0.46 | 5 | 591 | 266
CN1CCN(Cc2ccc(OCc3ccccc3)cc2)CC1 | 119 | 0 | -1.1 | 0 | -1.2 | 5 | . | .
COc1ccc(S(=O)(=O)Cc2ccc(C(=O)NCc3cccs3)o2)cc1 | 79 | -7 | 0.46 | -13 | -0.024 | 8 | . | .
COCCn1nnnc1C(c1ccc(OC)c(OC)c1)N1CCN(c2nc3ccccc3s2)CC1 (stereo not given) | 86 | 2 | -0.14 | -5 | 0.22 | -4 | . | .
CC1Oc2ccccc2N(CC(=O)Nc2ccc3c(c2)OCO3)C1=O (stereo not given) | 113 | -3 | 0.024 | 4 | -0.31 | 5 | . | .
COC(=O)N1CC(=O)N(OC)C1c1ccc(Cl)cc1Cl (stereo not given) | 100 | 0 | 0.32 | 1 | 1.2 | 8 | . | .
CCCS(=O)(=O)N1CCC(C(=O)NCCN2CCC(Cc3ccccc3)CC2)CC1 | 116 | 1 | -4.6* | 8 | -0.61 | 4 | 467* | 233
N#Cc1nc(COc2ccccc2F)oc1N1CCCCCC1 | 88 | 10 | -1.9* | 14 | 0.39 | -19 | 572 | 235
CCN1CCCC1CNC(=O)CSCc1nc(-c2ccccc2C)oc1C (stereo not given) | 114 | -9 | -3.7* | 7 | -0.3 | -5 | 308* | 242
Cc1sc2nc(SCC(=O)c3cc(C)n(CC4CCCO4)c3C)n(C(C)C)c(=O)c2c1C (stereo not given) | 66 | -2 | -1.4 | 5 | 0.3 | 4 | . | .
O=c1c2ccccc2[nH]c(=S)n1CCN1CCN(Cc2ccccc2)CC1 | 108 | 2 | -4.2* | 6 | -0.26 | 4 | 508* | 176
O=C(CN1C(=O)C2C3C=CC(C3)C2C1=O)N1CC=C(c2ccccc2)CC1 (stereo not given) | 92 | 9 | -0.35 | 39 | -1.6 | 1 | . | .
COc1cc2nc(N3CCNCC3)nc(N)c2cc1OC | 97 | -8 | -1.4* | -4 | 0.58 | -1 | 663 | 183
CC1(C)Cc2c(sc3c2C2=NCCN2C=N3)CS1 | 71 | -3 | -5.4* | 2 | -0.36 | 7 | 411* | 254
O=C(O)CCC(=O)Nc1ccc(S(=O)(=O)Nc2nccs2)cc1 | 96 | -2 | -11* | 4 | -0.078 | 0 | 695 | 195
CCN1/C(=C/C(C)=O)Sc2ccc(OC)cc21 | 8 | -3 | -0.93 | 10 | 0.15 | 7 | . | .
O=C(Nc1ccccc1C(=O)NCc1ccco1)NC1CCCCC1 | 85 | . | -3.1* | 6 | -0.038 | 8 | 639 | 243
COc1ccc2nc(N3CCCCC3)c(C#N)cc2c1 | 103 | -1 | -0.015 | 5 | -0.75 | -45 | . | .
SMILES | HER2 expr 66K | JNK3 blocker | M1 antag | FXIa inh mix | M1 ag | FXIIa inh mix | M1 antag confirm | mGluR4 antag
Cc1nnc(SCCn2c(N3CCCCC3)nc3c2c(=O)[nH]c(=O)n3C)s1 | 104 | -1 | 2.1 | . | 0.3 | . | . | .
COc1ccc2c3c(c(=O)oc2c1OCC(N)=O)CCCC3 | 67 | 0 | -1 | 5 | -0.19 | 3 | . | .
Cc1ccc(NC(=O)Cn2cccc2)c(Br)c1 | 91 | -8 | -2.9* | 8 | 0.37 | 5 | 566 | 247
CC(C)(C)c1cc(C(=O)N2CCc3ccccc32)ccn1 | 67 | 5 | -1.1 | 1 | 0.071 | 7 | . | .
O=C(NC1CCCCC1)c1ccc(S(=O)(=O)NCc2ccco2)cc1 | 88 | 1 | -2.4* | 5 | -1.3 | -16 | 634 | 228
CCOc1ccc(-c2n[nH]c(C)c2Oc2ccc(OC)cc2)c(O)c1 | 82 | 3 | -0.68 | -8 | -0.005 | 3 | . | .
COc1cccc(CNc2nc3ccccc3n2CCN2CCCCC2)c1 | 65 | -3 | -4.3* | 11 | -2.1 | 10 | 608 | 273
CCC(Sc1nc(=O)cc(N)n1-c1ccccc1)C(=O)Nc1ccc(Cl)cn1 (stereo not given) | 98 | -2 | 0.25 | 9 | -0.26 | 8 | . | .
CCOc1ccc(NC(=O)C2CC(=O)N(c3cc(C)cc(C)c3)C2)cc1 (stereo not given) | 110 | -2 | -2.8* | 6 | -0.14 | 6 | 505 | 231
COc1ccc(C2=NO[C@@H]3C(=O)N(c4ccc5c(c4)OCCO5)C(=O)[C@H]23)cc1OC | 93 | -5 | 0.07 | -31 | -0.17 | 3 | . | .
Cc1cc(NC(=O)C2CCCN(S(=O)(=O)c3cnc[nH]3)C2)ccc1Br (stereo not given) | 101 | 2 | -0.5 | 10 | 0.8 | -21 | . | .
CCOc1ccccc1NC(=O)C1CCN(S(=O)(=O)c2cccc3cccnc23)CC1 | 102 | -1 | 0.086 | 13 | 1.7 | 1 | . | .
COC(=O)C1=C(C)NC(=O)NC1c1cn(-c2ccccc2)nc1-c1cccs1 (stereo not given) | 99 | . | -2.7* | 3 | -1.1 | -2 | 429 | 203
C1CCC(CNc2c3c(nc4nnnn24)CCCC3)CC1 | 237 | . | -2.9* | 10 | -0.066 | -18 | 651 | 243
Cc1ccc(-c2noc(CN3C(C)CCCC3C)n2)cc1 (stereo not given) | 86 | -2 | -1.2 | 8 | 0.62 | 3 | . | .
O=C(CCC1CCCC1)N1CCN(C(=O)c2ccco2)CC1 | 80 | 3 | -3* | 4 | 0.14 | 1 | 654 | 237
Cc1nnc(SCC(=O)Nc2ccc(S(=O)(=O)N3CCCC3)cc2)n1N | 111 | 5 | -4.7* | 3 | -0.033 | 1 | 276* | 241
OC(COCc1ccco1)CN1CCN(C(c2ccccc2)c2ccccc2)CC1 (stereo not given) | 108 | 0 | -17* | 3 | -0.99 | 8 | 123* | 252

Bioassay records (PubChem)
